Results: PubChem BioAssay (NCI)
The panel holds about 79,000 compounds, 15% with a hit somewhere; the sample as a whole holds those more often. No stated cut-off is given here; in the data, active means growth inhibition above about 70%; inactive means the rest.

What was measured:
[1] = NCI Yeast Anticancer Drug Screen. Data for the rad50 strain (AID 155);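 further: 0% = growth of vehicle-only cultures of the same strain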; details: S. cerevisiae rad50 strain growth inhibition; at 50.0 µM; active compounds read high
In short: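 Compounds were tested on a yeast strain with an engineered DNA damage repair alteration; the reported value is growth inhibition normalised to vehicle treatment.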

[2] = NCI Yeast Anticancer Drug Screen. Data for the mec2-1 strain (AID 157); details: S. cerevisiae mec2-1 strain, at 50.0 µM, active compounds read high
In short: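 Test agents were screened against the mec2-1 yeast strain, with defined DNA repair or cell cycle alteration. Growth was scored as inhibition against vehicle-only controls.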

[3] = NCI Yeast Anticancer Drug Screen. Data for the sgs1 mgt1 strain (AID 161);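 further: 0% = growth of cultures given vehicle only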; details: S. cerevisiae sgs1 mgt1 strain, at 50.0 µM, active compounds read high
In short: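 Genetically altered yeast, compound exposure, growth inhibition relative to vehicle.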

[4] = NCI Yeast Anticancer Drug Screen. Data for the cln2 rad14 strain (AID 165);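 further: 0% = growth equal to vehicle treated cultures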; details: S. cerevisiae cln2 rad14 strain, at 50.0 µM, active compounds read high
In short: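 Growth of compound-exposed yeast (cln2 rad14 genotype) measured and expressed as inhibition relative to vehicle.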

[5] = NCI Yeast Anticancer Drug Screen. Data for the bub3 strain (AID 167); details: S. cerevisiae bub3 mutant strain, at 50.0 µM, active compounds read high
In short: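 Growth of a checkpoint-deficient yeast mutant is measured after compound exposure. Values represent inhibition relative to vehicle.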

[6] = NCI Yeast Anticancer Drug Screen. Data for the mlh1 rad18 strain (AID 175); details: S. cerevisiae mlh1 rad18 strain growth inhibition; at 50.0 µM; active compounds read high
In short: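 In this whole-cell yeast screen, a strain with altered DNA damage repair is challenged with compound, and its growth is measured against matched vehicle-treated controls.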

Measured: growth inhibition

O=C1OC(c2ccc([N+](=O)[O-])cc2)=N/C1=C\c1ccccc1
inactive: [1] 1.85% | [2] 4.5% | [3] 11.1% | [4] 5.45% | [5] 6.25% | [6] -11.5%

C[N+]1=CN(c2ccc(Cl)cc2)Cc2cc(Cl)ccc21
inactive: [1] 31.1% | [2] -12.1% | [3] 25.6% | [4] 13.4% | [5] 40.1% | [6] 34%

CC(=O)Nc1cc2cc(NS(=O)(=O)c3ccc(Cl)c(Cl)c3)ccc2oc1=O
inactive: [1] 8.35% | [2] -1.55% | [3] 0.35% | [4] 19.9% | [5] -4% | [6] 10.4%

O=C=Nc1ccc(Cl)c(Cl)c1
inactive: [1] -19.9% | [2] -29.4% | [3] -43% | [4] -9.1% | [5] -13.7% | [6] -19.1%

CC(C)(CS(C)(=O)=O)C(=O)O
inactive: [1] 2.5% | [2] -18.9% | [3] 3.05% | [4] -7.55% | [5] -2.05% | [6] 4.65%

C/C=C/Sc1ccccc1C(=O)O
inactive: [1] -14.3% | [2] -19.4% | [3] -9.55% | [4] -18.9% | [5] -22.6% | [6] -34%

C1=C(c2ccccc2)C(c2ccccc2)=C(c2ccccc2)C(c2ccccc2)C(c2ccccc2)=N1 (stereo not given)
inactive: [1] 2.75% | [2] 10.2% | [3] -2.95% | [4] 21.4% | [5] -2.5% | [6] 8.55%

Cc1cccc(O)c1C(=O)O
inactive: [1] -8.15% | [2] -12% | [3] -15.6% | [4] -9.45% | [5] 9.05% | [6] -0.25%

O=S(=O)(Cc1cccs1)c1ncc(Br)cn1
inactive: [1] 9.25% | [2] 10.1% | [3] 7.9% | [4] 7.5% | [5] 11.8% | [6] 7.8%

N#Cc1ccc[n+](Cc2c(Cl)cccc2Cl)c1
inactive: [1] 6.6% | [2] 28.9% | [3] 23.2% | [4] 5.8% | [5] 20.6% | [6] 44.1%

CCCCCCCC/C=C\CCCCCCCC(N)=O
inactive: [1] -20.9% | [2] -34.6% | [3] -11.5% | [4] -53% | [5] -21.1% | [6] -50%

O=Cc1ccc2ccocc1-2
inactive: [1] 9.15% | [2] 14.8% | [3] -27.6% | [4] -11.8% | [5] -20.7% | [6] -41.2%

CC1(C)/C(=C\C(=O)O)C2CCC1C2 (stereo not given)
inactive: [1] 11.4% | [2] 8.3% | [3] 7.5% | [4] -10.8% | [5] -9.1% | [6] 8.75%

C=CCNC(=S)Nc1ccc(OC(=O)NC2CCCCC2)cc1
inactive: [1] 6.4% | [2] 23.6% | [3] 15.1% | [4] -7.85% | [5] -2.4% | [6] 31.9%

CC1=C(C#N)C(=O)OC1(C)C1CCCC(=O)C1 (stereo not given)
inactive: [1] -24.8% | [2] -1.45% | [3] -11.3% | [4] -2.7% | [5] 1.95% | [6] -3.75%

CC12CCC(C(S(=O)(=O)O)C1=O)C2(C)C (stereo not given) (tested in a mixture with another compound)
inactive: [1] -1.2% | [2] -15.1% | [3] -6.7% | [4] -5.7% | [5] -0.6% | [6] 0.55%

Cc1cccc(C)c1NC=O
inactive: [1] 4.7% | [2] -2.35% | [3] -3.3% | [4] 1.45% | [5] -9.8% | [6] 8.9%

C=C(C)C12CC3CC(/C(=N/O)C(C1)/C3=N\O)[C@@]2(C)O (stereo not given in full)
inactive: [1] -31.8% | [2] -34.8% | [3] -46% | [4] -8.2% | [5] -26.9% | [6] -59%

CC(C)(C(=O)O)c1ccccc1C(=O)c1ccccc1
inactive: [1] -10.7% | [2] 12.1% | [3] 0.15% | [4] 49.3% | [5] -0.75% | [6] 14.3%

CCC12C=CCN(CCc3c([nH]c4ccccc34)/C=C\1)C2 (stereo not given)
inactive: [1] -8.95% | [2] -8.75% | [3] -7.25% | [4] -1.6% | [5] 6.55% | [6] -15.8%
